Results from PubChem BioAssay (NCATS).
Records with an inconclusive call do not appear. Active and inactive are the calls of the source. The call rests on the fitted dose curve; in most records, active means well fitted inhibition curve with a large enough effect; inconclusive means small, poorly fitted or top-dose-only effect; inactive means flat fitted curve, though single readings scatter.

How the values were obtained:
Experiment in all cases: qHTS profiling for inhibitors of Plasmodium falciparum proliferation (AID 504749); further: nearly all actives have a fitted effect of over 60% in size
Conditions in all cases: P. falciparum in erythrocytes, SYBR Green DNA, 72 h; series mostly up to 12.8 µM
[1] = system: CP256
In short: (§1)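 Three-day growth assay of blood-stage parasites in erythrocytes (0.3% parasitemia, 2.5% hematocrit) at 37 C, 5% CO2, quantified by SYBR Green DNA staining after overnight detergent lysis.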

[2] = system: CP260
In short: as §1

[3] = system: CP262
In short: as §1

[4] = system: CP265
In short: as §1

[5] = system: CP266
In short: as §1

[6] = system: CP268
In short: as §1

[7] = system: CP269
In short: as §1

[8] = system: CP286
In short: as §1

[9] = system: CP291
In short: as §1

[10] = system: CP297
In short: as §1

[11] = system: CP305
In short: as §1

[12] = system: CP315
In short: as §1

[13] = system: CP325
In short: as §1

[14] = system: CP329
In short: as §1

[15] = system: CP335
In short: as §1

[16] = system: DIV14
In short: as §1

[17] = system: DIV17
In short: as §1

[18] = system: DIV30
In short: as §1

[19] = system: Dd2
In short: as §1

[20] = system: ECU
In short: as §1

[21] = system: FAB9
In short: as §1

[22] = system: GB4
In short: as §1

[23] = system: HB3
In short: as §1

[24] = system: ICS
In short: as §1

[25] = system: JCK
In short: as §1

[26] = system: N140
In short: as §1

[27] = system: P93_24
In short: as §1

[28] = system: P94_40
In short: as §1

[29] = system: PAD
In short: as §1

[30] = system: PC15
In short: as §1

[31] = system: PC26
In short: as §1

[32] = system: PC49
In short: as §1

[33] = system: SC27B
In short: as §1

[34] = system: TAB109
In short: as §1

[35] = system: TAB113
In short: as §1

[36] = system: TAB165
In short: as §1

[37] = system: W2
In short: as §1

Measured: Potency

O=C(O)[C@@H]1CCCN1
inactive: all assays above
